TCR activator: Activators of T cell receptors: qHTS campaign. primary human leukocytes, anti-CD3, IL-2 HTRF, 48 h. Potency, µM (doses to about 9.22 µM), hits mostly activators. 330,000 tested, under 10 active. AID 504894, 2011
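Primary human leukocytes were stimulated with a-CD3 beads plus compounds for 48 hr without co-stimulation; secreted IL-2 was quantified by HTRF using a-IL-2-K (europium cryptate) and a-IL-2-d2, excited at 320nm with acceptor emission read at 665nm.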
Mito fusion act: qHTS Assay for Small Molecule Inhibitors of Mitochondrial Division or Activators of Mitochondrial Fusion; S. cerevisiae fusion-defective mutant growth rescue, CellTiterGlo 48 h; Potency, µM (top dose mostly 46.1 µM), actives largely listed as activators; 0.23% of 320,000 active; also: nearly all actives have a fitted effect of over 45% in size
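Temperature-sensitive fusion-defective S. cerevisiae (e.g. fzo1-1, mgm1-5) were grown with compound in YPEG medium (3% ethanol, 3% glycerol) for 48 hours at 37C. Growth rescue was measured as viability by CellTiterGlo luminescence after 10 minutes at ambient.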
A-T KAP1 phos: qHTS Assay for Identifying a Potential Treatment of Ataxia-Telangiectasia; F2112 A-T fibroblasts, KAP-1 phosphorylation AlphaLISA; neocarzinostatin DNA damage 30 min before lysis; Potency, µM (series often up to 57.5 µM), most hits filed as activators; 0.19% of 320,000 active; also: nearly all actives have a fitted effect of over 45% in size
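hTERT-immortalized A-T patient fibroblasts (F2112), 500 cells/well in OPTI-MEM, 1% FBS, got compounds for 60 min, then NCS for 30 min at 37C. Lysates were then assayed for phospho-KAP-1 by AlphaLISA (anti-pKAP1 donor, anti-KAP1 acceptor beads), 6 hr at 25C.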
ClpP mod: qHTS Assay for Activators of ClpP | purified B. subtilis ClpP, FRET peptide cleavage, 20 min | ATP-dependent Clp protease proteolytic subunit (Bacillus subtilis (strain 168)), P80244 | Potency, µM (top dose mostly 57.5 µM) | 1.9% of 340,000 active; active = well fitted falling curve with a large enough effect; inconclusive = small, poorly fitted or top-dose-only effect; inactive = no such curve, though single readings can be large or run the other way; also: the source files actives as falling curves though it sought activators and does not explain the sign; nearly all actives have a fitted effect of over 65% in size
Target sequence (P80244 whole entry, looked up): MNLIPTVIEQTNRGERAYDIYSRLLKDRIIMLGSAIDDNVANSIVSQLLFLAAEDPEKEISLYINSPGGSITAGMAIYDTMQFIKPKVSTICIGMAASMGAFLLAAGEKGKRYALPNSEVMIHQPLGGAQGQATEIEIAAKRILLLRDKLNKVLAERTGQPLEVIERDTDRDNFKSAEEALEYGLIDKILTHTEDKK
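Buffer: 100 mM Tris/HCl pH8, 100 mM KCl, 0.05% low protease BSA, 2.5% glycerol, 0.01% Tween-20. ClpP 10 microg/mL final; 20 min RT; delta FRET normalized to ADEP and DMSO controls.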
MBNL1 CUG block: qHTS Assay for Inhibitors of MBNL1-poly(CUG) RNA binding | Potency, µM (series often up to 57.5 µM), usual class: inhibitors | AID 2675, 2010 | 0.036% of 280,000 active | TR-FRET MBNL1-His/biotin-(CUG)12 binding, 665/545 ratio; active = well fitted inhibition curve with a large enough effect in the signal ratio, with a control signal flat, not every such curve was filed as active; inconclusive = small, poorly fitted or top-dose-only effect, or effect the other way, or a change in a side signal; inactive = no such curve, though single readings can be large or run the other way; the % refers to the signal ratio
Target sequence (Q9NR56 whole entry, looked up): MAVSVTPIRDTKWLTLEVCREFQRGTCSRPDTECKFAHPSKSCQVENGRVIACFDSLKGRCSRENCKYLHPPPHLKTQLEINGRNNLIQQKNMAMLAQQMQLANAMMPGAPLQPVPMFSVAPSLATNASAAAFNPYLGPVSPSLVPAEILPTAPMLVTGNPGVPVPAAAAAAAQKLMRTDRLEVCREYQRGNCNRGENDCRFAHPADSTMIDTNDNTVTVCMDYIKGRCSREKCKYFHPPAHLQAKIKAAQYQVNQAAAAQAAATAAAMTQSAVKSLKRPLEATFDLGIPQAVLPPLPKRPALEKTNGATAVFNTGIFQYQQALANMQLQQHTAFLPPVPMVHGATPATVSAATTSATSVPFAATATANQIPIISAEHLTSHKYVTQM
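Inhibition of protein-RNA binding appears as loss of TR-FRET between terbium anti-His antibody on MBNL1-His and streptavidin-XL665 on biotin-(CUG)12. Activity is normalized to buffer-only and uninhibited-complex controls.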
GRP78 ERSR act: qHTS for Inducers of the Endoplasmic Reticulum Stress Response (ERSR) in Human Glioma: qHTS. Potency, µM, hits mostly activators. U87-MG GRP78 promoter luciferase reporter, 16 h. 0.02% of 420,000 active. AID 602332, 2012; also: series mostly up to about 76 µM; nearly all actives have a fitted effect of over 35% in size
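Stably transfected U87-MG glioma cells carrying a GRP78-based luciferase sensor; 16 h compound incubation. Luminescence end-point read 10 min after Bright-Glo addition at room temperature.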
A number is an active result; – = inactive; ? = inconclusive; · = no result given; ! = not active in a repeat; [ ] = dose if it differs, or a comment. This is a sample that favours compounds with a hit; in the whole collection about 1.8% have one here. Unless noted, calls follow the shape of the dose curve; as a rule, active = well fitted curve in the direction sought with a large enough effect; inconclusive = small, poorly fitted or top-dose-only effect, or another doubt; inactive = no such curve, though single readings can be large; an effect the other way counts as inactive or inconclusive.

SMILES	TCR activator	Mito fusion act	A-T KAP1 phos	ClpP mod	MBNL1 CUG block	GRP78 ERSR act
CCOc1ccc2nc(NCCNC(=O)Nc3ccccc3)c(C#N)cc2c1	·	–	–	–	–	–
CCc1ccc(S(=O)(=O)c2cn(C)c3cc(N4CCN(CC)CC4)c(F)cc3c2=O)cc1	·	·	·	11µM	·	–
c1csc(-c2nc3c4ccccc4c4ccccc4c3[nH]2)c1	–	–	–	39.8µM	–	–
COc1cc2[nH]c(=O)c(C(=O)NCc3ccc(F)cc3)c(O)c2cc1OC	–	–	–	–	–	–
CCOC(=O)Cc1cc(=O)n2[nH]c(-c3ccc(C)cc3)cc2n1	–	–	–	?	–	–
CCOc1nc(-c2ccccc2)ccc1-c1noc(COc2ccccc2)n1	–	–	·	?	–	–
Cc1c(C(=O)N2CCN(c3ccccc3)CC2)oc2c(F)cccc12	–	–	–	–	–	–
CCN(Cc1ccccc1)C(=O)c1oc2ccc(S(=O)(=O)N3CCOCC3)cc2c1C	–	10µM	–	–	–	–
Cc1cc2c(c(=O)n1C)C(Cc1ccccc1)C(C#N)=C(N)O2 (configuration not stated)	–	–	–	28.2µM	?	–
COc1ccc(-c2cc(C(F)(F)F)nc(SCCC(=O)Nc3ccccc3F)n2)cc1	·	·	·	–	·	–
CCn1c(-c2cc3c(C(F)(F)F)nn(C)c3s2)n[nH]c1=S	–	–	–	28µM	–	–
C1NNCC12CNNC2	·	·	·	–	·	·
CCCNC(=O)CN1C(=O)c2c(c3ccccc3n2C)C1c1ccc(OC)cc1 (configuration not stated)	·	·	·	28µM	·	–
CCOC(=O)N1CCN(c2nc(CN3CCCCC3CCO)nc3c(C)cccc23)CC1 (configuration not stated)	·	·	·	·	·	–
CCN(CC(=O)NCc1ccc(F)cc1)C(=O)Cc1ccc(OC)cc1	–	–	–	16µM	–	–
CC1=C(C(=O)OC2CCCCC2)C(c2ccccc2)NC(=O)N1 (configuration not stated)	–	–	–	2.8µM	–	–
CC(C)c1nc(N2CCN(C(=O)c3ccccc3)CC2)c(C#N)c2c1COC(C)(C)C2	–	–	–	28.2µM	–	–
Fc1ccc2[nH]c3c(N4CCc5ccccc5C4)ncnc3c2c1	–	–	–	·	·	–
CC(C)(C)NC(=O)c1nc2nc(-c3ccccc3)cc(C(F)(F)F)n2n1	–	–	–	28µM	?	–
Nc1ccc2c(c1)-c1ccccc1S(=O)(=O)N2	–	–	–	–	–	–
Cc1cccc(C)c1NC(=S)NCCc1ccc(O)c(O)c1	·	–	–	–	–	16µM
CCn1c2ccccc2c2cc(C3C(C#N)=C(N)OC4=C3C(=O)CC(C)(C)C4)ccc21 (configuration not stated)	·	–	–	·	–	·
CCCCOC(=O)c1ccc(NC(=O)c2c(Cl)ccc(Cl)c2OC)cc1	–	16µM	–	?	–	–
CCC(C(=O)Nc1cc(-c2nc3cccnc3s2)ccc1C)c1ccccc1 (configuration not stated)	·	·	·	35.5µM	·	–
Cc1cc(Cl)ccc1-n1c(CCC(=O)O)ccc1-c1cccs1	·	·	·	–	·	–
SMILES	TCR activator	Mito fusion act	A-T KAP1 phos	ClpP mod	MBNL1 CUG block	GRP78 ERSR act
Cc1c(C(=O)N2CCC3(CC2)CC(=O)c2ccccc2O3)cccc1[N+](=O)[O-]	–	–	–	–	·	–
CCn1c2ccccc2c2cc(C3C(C#N)=C(C)NC(C)=C3C#N)ccc21	–	–	–	16µM	–	–
O=C(Nc1ccc(-c2nc3ccccc3o2)cc1)c1ccc2c(c1)OCO2	–	–	·	31.6µM	–	–
CC(C)(C)CC(C)(C)c1cc(Cc2cc(C(C)(C)CC(C)(C)C)cc(-n3nc4ccccc4n3)c2O)c(O)c(-n2nc3ccccc3n2)c1	·	·	·	·	·	–
COc1ccc(C2/C=C\CN(C(=O)CC(C)(C)C)C(C)C(=O)N2Cc2ccc(F)cc2)cc1 (configuration not stated)	·	·	·	·	·	–
CSc1ncccc1C(=O)Nc1ccc2c(c1)OCCO2	–	·	28µM	–	·	–
CCC(C)C(NC(N)=O)C(=O)Nc1ccc(C)c(Cl)c1 (configuration not stated)	–	–	–	28.2µM	·	–
CCOc1ccc(-c2csc(NC(=O)CSC3=NC(=O)CN3C(C)=O)n2)c2ccccc12	–	–	–	–	–	–
Cc1noc(C)c1CSc1ccccc1C(=O)Nc1nccs1	–	35µM	–	–	–	–
CCOc1ccc(-n2c(C)nc3cc(C(=O)NCCN4CCOCC4)ccc32)cc1	–	–	–	–	–	–
CN1/C(=C\C(=O)Nc2ccc(F)cc2)C(C)(C)c2ccccc21	–	10µM	–	–	–	–
CCCCOn1c(C)c(C(=O)OCC)c2c3nonc3ccc21	–	·	·	17.8µM	·	–
O=C(Nc1nnc(Cc2ccccc2)s1)c1ccccc1	–	–	–	·	–	–
Cc1c(C#N)c(N)nc2c3c(sc12)NC(=O)CC3c1ccc(Cl)cc1 (configuration not stated)	–	–	–	15.8µM	–	–
c1csc(-c2nnc3ccccn23)c1	–	–	–	?	–	–
CCOC(=O)c1cccc(NC(=O)/C=C/c2ccc3c(c2)OCO3)c1	–	–	–	?	·	–
CC1=C(C(=O)Nc2cc(C)ccn2)C(c2ccc(C)cc2)C2=C(CCCC2=O)N1 (configuration not stated)	–	–	–	28µM	–	–
Cc1ccc2oc(-c3ccco3)nc2c1	–	–	–	11.2µM!	–	–
c1ccc(-n2c(-c3ccco3)nnc2-c2ccco2)cc1	–	–	–	14µM	–	–
CC(Nc1oc(-c2ccc(COc3ccc(Cl)cc3)o2)nc1C#N)c1ccccc1 (configuration not stated)	·	·	·	?	·	–
COc1ccc(C(CNC(=O)C(Cc2ccccc2)NC(N)=O)N(C)C)cc1 (configuration not stated)	–	–	0.89µM	–	–	–
COCc1c(C(=O)N2CCN(c3ccccc3O)CC2)cnn1-c1nccc(-c2cccs2)n1	·	·	·	·	·	–
